Measurements reported in the supplement of paper PMC11732987, “Enantioselective OTUD7B fragment discovery through chemoproteomics screening and high-throughput optimisation” (Communications Chemistry, 2025).

Tests used:
Assay in all cases: log2 ratio of Biotin-Ahx-Ub-VS probe labelling (fragment/DMSO); higher = less target engagement (more negative = stronger competition), active = hit call of the paper (q ≤ 0.05, log2 ratio ≤ -1)
Conditions in all cases: compound concentration: 200 uM; treatment time: 3 h
USP19 = biological target: T1, USP19 (UniProt O94966)
T1 sequence (whole entry): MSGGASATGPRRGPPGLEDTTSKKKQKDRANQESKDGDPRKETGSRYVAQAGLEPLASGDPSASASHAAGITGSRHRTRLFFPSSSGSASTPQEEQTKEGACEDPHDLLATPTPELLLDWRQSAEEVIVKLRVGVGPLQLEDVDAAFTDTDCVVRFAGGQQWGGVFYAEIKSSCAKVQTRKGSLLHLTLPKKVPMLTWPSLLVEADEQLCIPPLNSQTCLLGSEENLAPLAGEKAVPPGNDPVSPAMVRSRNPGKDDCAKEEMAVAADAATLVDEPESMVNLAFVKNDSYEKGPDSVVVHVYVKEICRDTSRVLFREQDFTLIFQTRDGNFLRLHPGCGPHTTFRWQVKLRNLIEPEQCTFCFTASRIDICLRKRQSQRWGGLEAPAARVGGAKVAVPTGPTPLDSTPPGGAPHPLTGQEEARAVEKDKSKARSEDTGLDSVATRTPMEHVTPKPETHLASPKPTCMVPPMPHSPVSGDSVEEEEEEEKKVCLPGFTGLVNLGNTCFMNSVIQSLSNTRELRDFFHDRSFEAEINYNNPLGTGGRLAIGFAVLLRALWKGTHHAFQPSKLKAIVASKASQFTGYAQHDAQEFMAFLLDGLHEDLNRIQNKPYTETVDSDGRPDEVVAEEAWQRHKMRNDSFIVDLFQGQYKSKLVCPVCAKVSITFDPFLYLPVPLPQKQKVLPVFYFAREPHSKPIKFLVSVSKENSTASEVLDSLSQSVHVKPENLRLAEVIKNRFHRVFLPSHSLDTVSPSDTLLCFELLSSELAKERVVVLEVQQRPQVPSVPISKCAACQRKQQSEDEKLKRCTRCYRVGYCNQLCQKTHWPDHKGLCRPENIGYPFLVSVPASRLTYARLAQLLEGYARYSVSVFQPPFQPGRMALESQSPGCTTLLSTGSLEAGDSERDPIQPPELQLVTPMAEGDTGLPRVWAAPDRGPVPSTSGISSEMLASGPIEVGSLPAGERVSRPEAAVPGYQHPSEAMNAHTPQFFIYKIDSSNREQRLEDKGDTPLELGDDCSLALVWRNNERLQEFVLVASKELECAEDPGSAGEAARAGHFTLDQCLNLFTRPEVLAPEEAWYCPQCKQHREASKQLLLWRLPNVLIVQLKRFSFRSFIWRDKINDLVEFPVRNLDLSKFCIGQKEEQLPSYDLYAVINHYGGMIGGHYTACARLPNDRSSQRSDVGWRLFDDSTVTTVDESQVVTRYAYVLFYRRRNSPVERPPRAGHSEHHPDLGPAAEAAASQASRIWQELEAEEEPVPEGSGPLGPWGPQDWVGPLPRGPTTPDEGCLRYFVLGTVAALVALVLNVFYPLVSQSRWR
Summary of the method: (§1)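 HEK293T lysate (495 µg per sample, in Tris/CHAPS/IGEPAL buffer with protease inhibitors) was treated in triplicate with fragment at 200 µM or with DMSO for 3 h. It was then treated with Biotin-Ahx-Ub-VS (0.5 µM final) for 1 h. Labelled DUBs were NeutrAvidin-enriched, digested with LysC and trypsin, and run by diaPASEF LC-MS/MS. Spectronaut label-free quantities were global-median-normalised. Values are average log2 ratios fragment/DMSO by unpaired t-test, using proteins with ≥2 unique peptides.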

USP22 = biological target: T2, USP22 (UniProt Q9UPT9)
T2 sequence (whole entry): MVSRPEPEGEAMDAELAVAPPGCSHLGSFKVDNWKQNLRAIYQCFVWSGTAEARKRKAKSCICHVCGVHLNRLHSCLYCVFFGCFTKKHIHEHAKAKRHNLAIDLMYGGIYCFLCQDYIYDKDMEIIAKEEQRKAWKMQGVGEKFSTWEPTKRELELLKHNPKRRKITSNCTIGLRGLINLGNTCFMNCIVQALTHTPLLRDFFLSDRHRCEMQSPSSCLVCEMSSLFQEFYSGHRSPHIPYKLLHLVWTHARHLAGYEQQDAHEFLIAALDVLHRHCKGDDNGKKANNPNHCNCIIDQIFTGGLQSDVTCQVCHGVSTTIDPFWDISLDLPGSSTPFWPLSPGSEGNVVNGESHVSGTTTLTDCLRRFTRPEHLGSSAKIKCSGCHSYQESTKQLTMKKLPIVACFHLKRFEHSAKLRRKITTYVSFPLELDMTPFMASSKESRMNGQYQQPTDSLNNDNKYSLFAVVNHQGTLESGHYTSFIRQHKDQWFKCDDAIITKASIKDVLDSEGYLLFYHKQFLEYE
Summary of the method: as §1

USP24 = USP24 (UniProt Q9UPU5)
Chain of USP24 (Q9UPU5 whole entry): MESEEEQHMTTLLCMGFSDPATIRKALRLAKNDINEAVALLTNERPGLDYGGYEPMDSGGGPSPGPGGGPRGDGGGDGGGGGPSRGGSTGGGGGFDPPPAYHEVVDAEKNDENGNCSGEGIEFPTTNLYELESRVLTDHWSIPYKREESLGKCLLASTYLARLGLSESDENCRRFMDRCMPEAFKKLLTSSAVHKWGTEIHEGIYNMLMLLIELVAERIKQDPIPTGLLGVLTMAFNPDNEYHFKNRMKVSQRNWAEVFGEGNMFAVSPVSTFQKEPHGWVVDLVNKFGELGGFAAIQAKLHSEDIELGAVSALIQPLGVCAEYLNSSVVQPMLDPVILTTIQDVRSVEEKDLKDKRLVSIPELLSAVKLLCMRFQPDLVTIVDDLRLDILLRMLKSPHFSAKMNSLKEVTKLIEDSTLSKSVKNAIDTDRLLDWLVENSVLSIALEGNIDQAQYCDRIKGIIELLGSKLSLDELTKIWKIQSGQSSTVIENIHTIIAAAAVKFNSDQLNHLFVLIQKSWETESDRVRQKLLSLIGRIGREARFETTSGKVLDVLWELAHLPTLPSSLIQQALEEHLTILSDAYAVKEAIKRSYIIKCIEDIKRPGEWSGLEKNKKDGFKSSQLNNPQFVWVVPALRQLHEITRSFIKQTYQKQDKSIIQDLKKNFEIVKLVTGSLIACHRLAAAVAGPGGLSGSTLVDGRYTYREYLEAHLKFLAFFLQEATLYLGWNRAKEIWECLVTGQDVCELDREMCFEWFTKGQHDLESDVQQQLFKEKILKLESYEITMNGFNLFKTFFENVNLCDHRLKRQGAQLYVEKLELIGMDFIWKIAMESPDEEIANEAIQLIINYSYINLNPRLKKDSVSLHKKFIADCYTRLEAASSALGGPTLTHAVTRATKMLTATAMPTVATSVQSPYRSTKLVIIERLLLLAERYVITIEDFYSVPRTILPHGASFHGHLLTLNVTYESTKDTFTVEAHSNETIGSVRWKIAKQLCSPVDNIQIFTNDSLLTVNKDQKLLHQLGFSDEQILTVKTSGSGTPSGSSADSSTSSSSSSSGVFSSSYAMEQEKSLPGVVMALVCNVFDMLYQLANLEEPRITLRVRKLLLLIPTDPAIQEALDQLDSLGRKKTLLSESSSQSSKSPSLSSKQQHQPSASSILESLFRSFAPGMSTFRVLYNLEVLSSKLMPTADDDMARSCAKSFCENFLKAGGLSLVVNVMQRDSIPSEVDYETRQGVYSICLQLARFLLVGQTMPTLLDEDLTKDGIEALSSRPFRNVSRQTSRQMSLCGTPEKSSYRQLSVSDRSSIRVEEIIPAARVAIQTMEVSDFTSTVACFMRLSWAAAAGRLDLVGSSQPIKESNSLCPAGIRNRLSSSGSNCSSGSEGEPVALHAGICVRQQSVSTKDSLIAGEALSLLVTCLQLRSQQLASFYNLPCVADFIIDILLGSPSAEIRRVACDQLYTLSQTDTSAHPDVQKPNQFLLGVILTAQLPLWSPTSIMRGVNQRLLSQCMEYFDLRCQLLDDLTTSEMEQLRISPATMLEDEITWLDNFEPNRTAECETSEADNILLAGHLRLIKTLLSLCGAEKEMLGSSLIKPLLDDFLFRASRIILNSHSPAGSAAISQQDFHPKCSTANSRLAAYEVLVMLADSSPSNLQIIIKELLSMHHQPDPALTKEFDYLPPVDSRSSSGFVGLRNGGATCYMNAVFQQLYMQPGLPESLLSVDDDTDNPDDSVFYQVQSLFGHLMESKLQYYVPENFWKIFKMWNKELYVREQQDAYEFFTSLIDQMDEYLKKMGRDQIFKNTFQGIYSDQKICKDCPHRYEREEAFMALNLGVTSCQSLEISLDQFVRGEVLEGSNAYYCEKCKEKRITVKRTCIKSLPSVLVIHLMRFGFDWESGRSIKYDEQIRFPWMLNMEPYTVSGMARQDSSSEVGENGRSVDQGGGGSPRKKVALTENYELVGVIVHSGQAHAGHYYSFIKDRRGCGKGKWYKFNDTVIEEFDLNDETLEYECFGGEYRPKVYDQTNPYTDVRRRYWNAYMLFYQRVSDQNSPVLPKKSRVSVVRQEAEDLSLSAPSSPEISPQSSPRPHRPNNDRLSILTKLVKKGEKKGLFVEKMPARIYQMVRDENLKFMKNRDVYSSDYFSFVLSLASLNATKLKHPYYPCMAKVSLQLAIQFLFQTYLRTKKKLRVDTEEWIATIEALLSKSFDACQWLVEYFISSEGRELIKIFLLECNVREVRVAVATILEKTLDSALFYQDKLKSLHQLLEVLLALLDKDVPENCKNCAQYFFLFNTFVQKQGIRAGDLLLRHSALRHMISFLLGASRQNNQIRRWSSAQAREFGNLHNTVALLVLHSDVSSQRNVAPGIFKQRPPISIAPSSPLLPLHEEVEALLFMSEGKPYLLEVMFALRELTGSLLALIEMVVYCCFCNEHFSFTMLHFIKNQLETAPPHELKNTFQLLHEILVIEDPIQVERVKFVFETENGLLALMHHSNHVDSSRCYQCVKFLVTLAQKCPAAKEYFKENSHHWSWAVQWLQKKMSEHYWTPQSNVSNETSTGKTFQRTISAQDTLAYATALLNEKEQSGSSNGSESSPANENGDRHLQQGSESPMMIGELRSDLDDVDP
Summary of the method: as §1

USP25 = biological target: T3, USP25 (UniProt Q9UHP3)
T3 sequence (whole entry): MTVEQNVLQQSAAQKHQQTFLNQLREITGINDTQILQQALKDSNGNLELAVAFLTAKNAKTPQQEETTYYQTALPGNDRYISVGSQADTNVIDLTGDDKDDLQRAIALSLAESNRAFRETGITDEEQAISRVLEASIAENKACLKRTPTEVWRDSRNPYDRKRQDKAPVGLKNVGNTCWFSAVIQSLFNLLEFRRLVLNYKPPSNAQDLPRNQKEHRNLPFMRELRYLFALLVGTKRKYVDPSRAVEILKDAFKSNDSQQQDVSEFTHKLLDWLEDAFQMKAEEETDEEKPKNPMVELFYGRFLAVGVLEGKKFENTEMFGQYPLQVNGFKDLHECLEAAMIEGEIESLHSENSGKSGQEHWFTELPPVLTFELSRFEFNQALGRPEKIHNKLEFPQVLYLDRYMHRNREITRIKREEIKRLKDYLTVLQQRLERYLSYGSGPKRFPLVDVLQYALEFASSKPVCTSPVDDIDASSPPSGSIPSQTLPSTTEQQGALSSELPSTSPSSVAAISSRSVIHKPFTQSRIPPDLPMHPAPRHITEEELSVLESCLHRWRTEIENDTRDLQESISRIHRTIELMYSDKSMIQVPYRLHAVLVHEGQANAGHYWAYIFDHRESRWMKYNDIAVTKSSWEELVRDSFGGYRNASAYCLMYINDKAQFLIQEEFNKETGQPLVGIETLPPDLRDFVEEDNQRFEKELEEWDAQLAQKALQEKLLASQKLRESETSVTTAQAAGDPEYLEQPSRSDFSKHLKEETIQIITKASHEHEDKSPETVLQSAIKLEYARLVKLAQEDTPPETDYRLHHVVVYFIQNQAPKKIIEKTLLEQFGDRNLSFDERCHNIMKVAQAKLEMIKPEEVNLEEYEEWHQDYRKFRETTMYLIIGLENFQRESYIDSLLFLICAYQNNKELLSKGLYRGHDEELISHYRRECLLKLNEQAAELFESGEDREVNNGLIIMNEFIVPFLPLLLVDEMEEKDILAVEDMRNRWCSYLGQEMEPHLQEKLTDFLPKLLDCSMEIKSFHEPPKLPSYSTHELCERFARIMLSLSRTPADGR
Summary of the method: as §1

USP28 = biological target: T4, USP28 (UniProt Q96RU2)
T4 sequence (whole entry): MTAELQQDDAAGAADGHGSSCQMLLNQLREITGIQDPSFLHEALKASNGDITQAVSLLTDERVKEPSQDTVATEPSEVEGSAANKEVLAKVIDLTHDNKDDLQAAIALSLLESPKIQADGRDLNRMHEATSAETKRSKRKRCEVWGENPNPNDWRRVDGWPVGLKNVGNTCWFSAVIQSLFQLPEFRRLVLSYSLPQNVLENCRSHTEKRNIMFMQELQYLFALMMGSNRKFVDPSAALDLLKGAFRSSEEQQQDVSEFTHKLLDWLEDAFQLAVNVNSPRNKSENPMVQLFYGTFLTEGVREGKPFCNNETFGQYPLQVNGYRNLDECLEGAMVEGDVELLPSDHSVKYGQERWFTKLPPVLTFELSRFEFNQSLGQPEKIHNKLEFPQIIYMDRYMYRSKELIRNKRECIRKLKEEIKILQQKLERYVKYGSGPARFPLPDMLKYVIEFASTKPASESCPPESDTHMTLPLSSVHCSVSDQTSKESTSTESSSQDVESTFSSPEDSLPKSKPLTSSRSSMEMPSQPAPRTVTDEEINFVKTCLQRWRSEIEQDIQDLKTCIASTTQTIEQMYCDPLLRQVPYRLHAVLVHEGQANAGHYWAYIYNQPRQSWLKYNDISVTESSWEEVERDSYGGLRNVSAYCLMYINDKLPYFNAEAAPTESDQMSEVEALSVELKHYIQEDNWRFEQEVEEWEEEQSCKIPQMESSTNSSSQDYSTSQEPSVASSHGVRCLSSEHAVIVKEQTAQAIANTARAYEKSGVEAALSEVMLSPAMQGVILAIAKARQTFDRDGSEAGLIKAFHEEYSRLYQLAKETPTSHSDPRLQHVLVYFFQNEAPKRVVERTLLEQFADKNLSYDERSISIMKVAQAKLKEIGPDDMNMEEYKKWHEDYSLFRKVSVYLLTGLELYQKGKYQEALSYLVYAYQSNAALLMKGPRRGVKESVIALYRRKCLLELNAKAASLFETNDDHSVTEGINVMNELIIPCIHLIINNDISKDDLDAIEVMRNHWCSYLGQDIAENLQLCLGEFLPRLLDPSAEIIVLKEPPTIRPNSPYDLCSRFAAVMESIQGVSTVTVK
Summary of the method: as §1

Measured: log2 ratio of Biotin-Ahx-Ub-VS probe labelling

O=C(CCl)N1CCOCC1C1CC1 (stereo not given)
inactive: USP19 -0.0224 | USP22 0.0159 | USP24 -0.173 | USP25 -0.127 | USP28 -0.304
